Screening results as filed in PubChem BioAssay.
Most compounds without a hit are left out; they make up all but 19% or so of the library.
HT1080 IDH1KD tx = HT-1080 IDH1 knockdown cell toxicity (counter line) | HT-1080 IDH1 knockdown viability, ATP luminescence, 48 h | Potency, µM (top dose mostly 46.1 µM), without a hit: at the highest dose activity, negative = toxicity, most hits filed as cytotoxic | 360,000 tested, 2% active | AID 686971;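 note: potency is the fitted concentration of half-maximal effect; 0% = DMSO wells and -100% = cell-free medium wells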
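Cytotoxicity counter-line: IDH1KD HT-1080, 48 h, CellTiter-Glo. Curves classed by r2, magnitude and activity.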
TDP1 cell CPT = DT40-hTDP1 cell growth loss with CPT. chicken DT40 Tdp1-/-;hTDP1 cells + 20 nM CPT, ATP luminescence, 48 h. 420,000 tested, 12% active. Potency, µM (series often up to 46.2 µM), without a hit: at the highest dose activity change, negative = growth inhibition, usual class: inhibitors; note: potency is the fitted concentration of half-maximal effect; nearly all actives have a fitted effect of over 55% in size
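Chicken DT40 Tdp1-/- cells stably complemented with human TDP1 were seeded at 400 cells/well in medium containing 20 nM camptothecin, exposed to pin-transferred compounds, and grown at 37 °C for at least 48 hr. Viability was read as ATP luminescence.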
IL-1B inflam inh = inflammasome signaling inhibition, IL-1 beta readout | THP-1 LPS/ATP IL-1B secretion, AlphaLISA, 16 h; hits give low values | activity change, % at 57.5 µM | 360,000 tested, 4.7% active; in the data active = activity change below about -50%; inconclusive = mostly about -30% to -49%
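Secreted IL-1B measured by AlphaLISA bead assay after 16 h compound exposure of THP-1 cells; compounds (final up to 57.5 uM) added 1 h before LPS (250 ng/mL) and ATP (1.25 mM) stimulation; lower signal means less secretion.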
DT40 TDP1 no CPT = qHTS for Inhibitors of human tyrosyl-DNA phosphodiesterase 1 (TDP1): qHTS in cells in absence of CPT | DT40 Tdp1-/- hTDP1 cells, no CPT, ATP luminescence, 48 h | Potency, µM (top dose mostly 46.2 µM), for inactives: at the top dose activity change, negative = growth inhibition, hits mostly inhibitors | 420,000 tested, 15% active | AID 686978, 2013; note: potency is the fitted concentration of half-maximal effect; nearly all actives have a fitted effect of over 55% in size
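Luminescent ATP content (CellTiter-Glo) served as the growth readout. Knockout chicken DT40 cells expressing human TDP1 were exposed to compounds without camptothecin for a minimum 48 hr at 37 °C.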
HT1080NT lethal = kills 2HG-producing HT-1080-NT fibrosarcoma cells; HT-1080-NT fibrosarcoma viability, CellTiter-Glo ATP luminescence, 48 h; AID 686970; 360,000 tested, 1.6% active; Potency, µM (titrated, usually from 46.1 µM), for inactives: top-dose activity, negative = less viability, most hits filed as cytotoxic;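 note: NT is the 2HG producing partner of a matched IDH1 knockdown line; potency is the fitted concentration of half-maximal effect; 0% = DMSO-treated cells and -100% = media-only wells without cells; nearly all actives have a fitted effect of over 55% in size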
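HT-1080-NT; 750 cells/well; 5% FBS RPMI; 48 h compound, 37 degrees C; CellTiter-Glo luminescence; curve fitting and curve-class assignment.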
An asterisk follows results filed as active; ? = inconclusive; . = no result given. Unless noted, calls come from the whole dose curve; as a rule, active = well fitted curve in the direction sought with a large enough effect; inconclusive = small, poorly fitted or top-dose-only effect, or another doubt; inactive = no such curve, though single readings can be large; an effect the other way counts as inactive or inconclusive. Unless noted, % is set by controls: 0 for no effect and ±100 for the full control effect.

SMILES	HT1080 IDH1KD tx	TDP1 cell CPT	IL-1B inflam inh	DT40 TDP1 no CPT	HT1080NT lethal
CC(=O)c1cccc(NC(=O)C(C)OC(=O)/C=C/c2cccs2)c1 (stereo not drawn)	-13%	?	15	?	-7%
CCC(C)(C)NC(=O)C(c1cccn1C)N(Cc1ccc(OC)cc1)C(=O)Cn1nnc2ccccc21 (stereo not drawn)	-27%	?	47	?	?
COc1ccc(C(=O)NCC(c2ccc3c(c2)OCO3)N2CCN(c3ccc(OC)cc3)CC2)cc1 (stereo not drawn)	-8%	3.3µM*	-17	5.8µM*	0%
Cc1ccc(CN2CCc3nnc(C(NS(C)(=O)=O)C(C)C)n3CC2)cc1C (stereo not drawn)	.	-12%	.	-1%	.
COc1cc2c(cc1OC)CN(C(=O)c1cc(C3CC3)nn1-c1ccccc1)CC2	3%	18µM*	-55*	?	0%
COc1cc(CC(=O)Nc2ccc3nc(SC)sc3c2)cc(OC)c1OC	3%	?	77	21µM*	-5%
CCOC(=O)c1c(C)nc2sc3c(c2c1-c1ccc(OC)cc1)NC(c1ccc(OC)cc1)NC3=O (stereo not drawn)	3%	?	9	13µM*	8%
CCN1C(=O)C(=O)N(CC(=O)Nc2ccccc2OC(F)F)C1=O	2%	8%	9	-15%	11%
O=C(O)c1cccc2c1-c1ccc(Cl)cc1C2	-3%	-9%	-9	-8%	10%
COC(=O)c1c(OCc2ccccn2)cc(=O)n2c1CCN(C(=O)c1n[nH]c3c1CCCC3)CC2	.	0%	.	-7%	.
NC(=O)CC(NC(=O)Cc1cccc2ccccc12)c1ccc(NCCc2ccc(F)cc2)c([N+](=O)[O-])c1 (stereo not drawn)	2%	?	7	?	10%
CC(=O)OCCCNc1cc(Sc2ccc(C)cc2)c2nonc2c1[N+](=O)[O-]	-15%	2.9µM*	-51*	3.3µM*	-5%
Cc1cccc(OCC(=O)N(Cc2ccco2)C2CCS(=O)(=O)C2)c1 (stereo not drawn)	0%	1%	11	-10%	1%
O=C(CSCc1ccc(F)cc1)N1CCN(c2ccccc2F)CC1	.	21µM*	.	26µM*	.
CCOC(=O)c1ccc(NC(=O)c2cccc(C)c2[N+](=O)[O-])cc1	-20%	2%	0	-20%	-21%
O=C(OCC(=O)N(CCc1ccccc1)Cc1ccccc1)c1cc(S(=O)(=O)N2CCOCC2)ccc1F	23%	?	-5	?	8%
N#CCCCSc1nnc(-c2ccccn2)o1	5%	17%	-2	-14%	4%
O=C(Nc1cc(C(F)(F)F)ccc1N1CCCC1)c1ccc2c(c1)OCO2	-11%	-19%	-6	?	-19%
Cc1ccc(S(=O)(=O)NCCc2nnc3ccc(SCC(=O)Nc4ccc(F)cc4F)nn23)cc1	.	-22%	.	5%	.
CCCC(=O)Nc1cc(-c2cn3cccnc3n2)ccc1OC	14%	-7%	-12	-5%	27%
CCCN1C(=O)/C(=C/c2ccc(N3CCOCC3)cc2)NC1=S	17%	?	22	15µM*	11%
C=CC(n1cncn1)C(O)(c1ccccc1)c1ccccc1 (stereo not drawn)	6%	-19%	0	-21%	0%
CC(C)(C)Nc1nc(-c2ccc3c(c2)CCN3C(=O)C2CC2)cs1	-3%	?	-7	?	-6%
C/C=C(\C)C(=O)Nc1cccc(C2=NOC3(C2)C[C@H](C(N)=O)N(C(=O)CC#N)C3)c1 (stereo partly drawn)	3%	0%	19	-2%	13%
COc1ccc(Cc2nnc(N/N=C/c3ccc(O)cc3O)[nH]c2=O)cc1OC	?	5.8µM*	-53*	5.8µM*	?
SMILES	HT1080 IDH1KD tx	TDP1 cell CPT	IL-1B inflam inh	DT40 TDP1 no CPT	HT1080NT lethal
Cc1ccc(NC(=O)Cn2ccc([N+](=O)[O-])n2)cc1Cl	-5%	-17%	?	-2%	0%
CCCCN1C2=NC(c3ccccc3)CN2c2ccccc21 (stereo not drawn)	-5%	?	-27	26µM*	-1%
CC1(C)N=C(N)N=C(N)N1c1ccc(CCCCc2ccccc2)cc1	0.73µM*	0.65µM*	?	0.37µM*	?
CCOC(=O)Cn1c(=NC(=O)c2nc3ccccc3s2)sc2cc(S(N)(=O)=O)ccc21	-12%	?	12	?	-15%
Cc1cccc(NC(=S)/N=C(\N)Nc2nc(C)c3cc(C)ccc3n2)c1	-2%	21µM*	?	23µM*	-2%
CC1CCN(C(=O)CN2C(=O)c3ccccc3S2(=O)=O)CC1	11%	1%	4	10%	5%
O=C1CCC/C=C\C[C@H](CC(=O)N(CCO)Cc2ccccc2)C(=O)N2CCC[C@@H]2CO1	12%	-2%	10	-14%	7%
Cc1ccc(C)c2[nH]c(=O)c(CN(Cc3nnnn3C3CCCCC3)CC3CCCO3)cc12 (stereo not drawn)	?	15µM*	?	23µM*	-20%
CCOC(=O)N1C2C=C(C)[C@@H]2[C@@H]2CC(=O)N21 (stereo partly drawn)	0%	-16%	3	-1%	2%
CCOCCCn1c(=N)c(C(=O)NC2CCCC2)cc2c(=O)n3cccc(C)c3nc21	.	?	.	21µM*	.
COC(=O)c1ccc(Cn2c(C)c(C(=O)NCc3ccco3)sc2=O)o1	0%	-22%	-56*	-30%	-2%
Cc1ccc(Nc2c(-c3ccc(C)o3)nc3cccc(C)n23)cc1	-22%	11µM*	.	11µM*	-16%
O=C(CC(c1ccccc1)c1ccccc1)N1CCN(c2ccccn2)CC1	-11%	?	-25	18µM*	-15%
COCCn1c(=N)c(C(=O)NCC2CCCO2)cc2c(=O)n3ccccc3nc21 (stereo not drawn)	.	4%	.	-9%	.
COc1ccc(OC)c(CC2C(=O)Nc3ccc(Br)cc32)c1 (stereo not drawn)	.	10µM*	.	7.3µM*	.
CCNc1sc(S(C)(=O)=O)nc1S(=O)(=O)c1ccc(C)cc1	.	-5%	.	-19%	.
Nc1ncc(Br)cc1S(=O)(=O)NCCC(=O)Nc1cccc(Cl)c1	-27%	-20%	-61*	-13%	?
Cc1cc(Nc2cccc(Br)c2)c2ccccc2n1	?	5.8µM*	-91*	10µM*	?
Cc1ccc(CN2CCC(=O)N(Cc3ccccn3)CC2)c(C)c1	.	-4%	.	-7%	.
